# Source: the supplement of paper PMC10849652
# Targets with a hit are over-represented here; the source holds about 7,900 in all. About 0.6% of all pairs of compound and target were hits. A number with no mark means an inactive call.
# Legend:
# Experiment in all cases: log2 fold change, soluble protein after heating vs DMSO (PISA); higher = thermal stabilisation; K562 cells, 10 uM, 30 min; active = over 0.2 and 3.5 SD of the protein, either way, in both replicates (recomputed)
# [1] = compound: CC1=C(C=C(C=C1)NC(=O)C2=CC(=CC=C2)C(C)(C)C#N)NC3=CC4=C(C=C3)N=CN(C4=O)C
# How it was run: (§1)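 Quantification of soluble protein used TMTpro 16plex LC-MS/MS, with channel sums equalised. Samples were the supernatant after 21,000xg for 90 min of pooled aliquots from K562 cells (2×10^6 cells/mL) treated with 10 μM compound for 30 min, heated for 3 min over 48°C-58°C, and extracted in PBS with 0.5% NP-40 at 4°C. Values, from duplicates, describe thermal stability against control samples on a log2 fold-change scale.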
# [2] = compound: CC1=C(C=C(C=C1)NC(=O)C2=CC(=CC=C2)N(C)C)NC(=O)C3=CC=C(C=C3)O
# How it was run: as §1
# [3] = compound: CC1=CC=C(C=C1)SC2=C3C=C(SC3=CN=C2)C(=O)N
# How it was run: as §1
# [4] = compound: CC1=NC(=CC=C1)C2=C(N=C(N2)C(C)(C)C)C3=CC4=NC=CN=C4C=C3
# How it was run: as §1
# Nexturastat A = compound: CCCCN(Cc1ccc(C(=O)NO)cc1)C(=O)Nc1ccccc1 [Nexturastat A]
# How it was run: as §1
# vemurafenib = compound: CCCS(=O)(=O)Nc1ccc(F)c(C(=O)c2c[nH]c3ncc(-c4ccc(Cl)cc4)cc23)c1F [vemurafenib]
# How it was run: as §1
# [5] = compound: CCCS(=O)(=O)Nc1ccc(F)c(C(=O)c2c[nH]c3ncc(Cl)cc23)c1F
# How it was run: as §1
# [6] = compound: CCCc1cc(C)[nH]c(=O)c1CNC(=O)c1cc(-c2ccnc(N3CCN(C)CC3)c2)cc2c1cnn2C(C)C
# How it was run: as §1
# givinostat = compound: CCN(CC)Cc1ccc2cc(COC(=O)Nc3ccc(C(=O)NO)cc3)ccc2c1 [givinostat]
# How it was run: as §1
# barasertib = compound: CCN(CCCOc1ccc2c(Nc3cc(CC(=O)Nc4cccc(F)c4)[nH]n3)ncnc2c1)CCOP(=O)(O)O [barasertib]
# How it was run: as §1
# [7] = compound: CC[C@@H]1C(=O)N(C)c2cnc(Nc3ccc(C(=O)NC4CCN(C)CC4)cc3OC)nc2N1C1CCCC1
# How it was run: as §1
# volasertib = compound: CC[C@@H]1C(=O)N(C)c2cnc(Nc3ccc(C(=O)N[C@H]4CC[C@H](N5CCN(CC6CC6)CC5)CC4)cc3OC)nc2N1C(C)C [volasertib]
# How it was run: as §1
# [8] = compound: CC[C@H](C)N1C=C(C2=C(C=C(C=C21)C3=CN=C(C=C3)N4CCNCC4)C(=O)NCC5=C(C=C(NC5=O)C)C)C
# How it was run: as §1
# epoxomicin = compound: CC[C@H](C)[C@@H](C(=O)N[C@@H]([C@@H](C)O)C(=O)N[C@@H](CC(C)C)C(=O)[C@]1(CO1)C)NC(=O)[C@H]([C@@H](C)CC)N(C)C(=O)C [epoxomicin]
# How it was run: as §1
# [9] = compound: CCn1c(C(=O)N(C2CC2)C2CC2)cc2c3c(ncn3C)c(Nc3cc(C)n(C)n3)nc21
# How it was run: as §1
# [10] = compound: CCn1cc(-c2ccnc3[nH]c(-c4cccc(CN(C)C)c4)cc23)c(-c2ccc(NC(=O)N(C)C)cc2)n1
# How it was run: as §1
# [11] = compound: CN(C)CC(=O)Nc1ccc2[nH]c(=O)c3ccccc3c2c1
# How it was run: as §1
# rosiglitazone = compound: CN(CCOC1=CC=C(C=C1)C[C@H]2C(=O)NC(=O)S2)C3=CC=CC=N3 (racemic) [rosiglitazone]
# How it was run: as §1
# [12] = compound: CN1C2=C(C3=C1C(=O)N(N=C3)CC4=CC(=CC=C4)N)SC(=C2)S(=O)C
# How it was run: as §1
# [13] = compound: CN1CCC(CNc2ccc3ncc(-c4cccc(OC(F)(F)F)c4)n3n2)CC1
# How it was run: as §1
# Chain of UniProt Q12968 (Q12968 whole entry, looked up): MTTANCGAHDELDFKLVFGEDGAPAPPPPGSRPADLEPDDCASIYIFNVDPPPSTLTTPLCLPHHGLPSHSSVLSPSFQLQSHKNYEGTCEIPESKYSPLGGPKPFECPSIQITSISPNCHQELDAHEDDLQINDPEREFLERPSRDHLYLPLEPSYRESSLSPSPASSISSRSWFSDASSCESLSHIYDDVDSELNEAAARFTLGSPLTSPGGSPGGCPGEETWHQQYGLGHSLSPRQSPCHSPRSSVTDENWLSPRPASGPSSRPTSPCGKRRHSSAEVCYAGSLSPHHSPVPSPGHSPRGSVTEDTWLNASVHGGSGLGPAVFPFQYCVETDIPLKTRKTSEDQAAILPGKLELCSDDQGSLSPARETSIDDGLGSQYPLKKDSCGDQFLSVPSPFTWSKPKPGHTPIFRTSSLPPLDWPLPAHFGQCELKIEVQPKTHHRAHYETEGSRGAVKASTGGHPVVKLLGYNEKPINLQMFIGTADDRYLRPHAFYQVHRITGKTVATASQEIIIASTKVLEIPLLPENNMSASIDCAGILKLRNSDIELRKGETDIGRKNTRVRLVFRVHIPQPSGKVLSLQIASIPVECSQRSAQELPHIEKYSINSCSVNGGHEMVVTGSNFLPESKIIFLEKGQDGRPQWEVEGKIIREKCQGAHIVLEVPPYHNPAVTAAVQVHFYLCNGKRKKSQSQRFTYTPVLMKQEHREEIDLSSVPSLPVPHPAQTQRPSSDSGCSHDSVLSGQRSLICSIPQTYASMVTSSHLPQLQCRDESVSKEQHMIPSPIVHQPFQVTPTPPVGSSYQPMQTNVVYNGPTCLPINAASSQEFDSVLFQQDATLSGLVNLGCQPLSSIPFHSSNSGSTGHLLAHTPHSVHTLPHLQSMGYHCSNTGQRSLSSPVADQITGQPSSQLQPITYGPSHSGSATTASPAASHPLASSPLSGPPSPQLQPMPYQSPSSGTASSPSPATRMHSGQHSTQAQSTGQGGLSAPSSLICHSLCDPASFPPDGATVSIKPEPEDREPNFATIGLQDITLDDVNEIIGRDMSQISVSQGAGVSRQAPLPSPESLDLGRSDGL
# Chain of UniProt Q5TFE4 (Q5TFE4 whole entry, looked up): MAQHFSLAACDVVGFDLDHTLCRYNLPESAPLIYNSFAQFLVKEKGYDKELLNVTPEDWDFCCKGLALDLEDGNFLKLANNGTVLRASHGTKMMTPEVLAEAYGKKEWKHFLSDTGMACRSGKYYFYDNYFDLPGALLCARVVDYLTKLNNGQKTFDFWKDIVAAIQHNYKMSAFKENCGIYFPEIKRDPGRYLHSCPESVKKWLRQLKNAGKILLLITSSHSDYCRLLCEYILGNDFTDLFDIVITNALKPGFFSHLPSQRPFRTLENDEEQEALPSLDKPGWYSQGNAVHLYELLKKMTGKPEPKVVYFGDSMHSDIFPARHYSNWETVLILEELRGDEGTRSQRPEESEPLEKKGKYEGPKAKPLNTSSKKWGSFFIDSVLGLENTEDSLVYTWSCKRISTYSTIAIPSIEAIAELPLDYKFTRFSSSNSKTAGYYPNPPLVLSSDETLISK
# Chain of UniProt Q9Y314 (Q9Y314 whole entry, looked up): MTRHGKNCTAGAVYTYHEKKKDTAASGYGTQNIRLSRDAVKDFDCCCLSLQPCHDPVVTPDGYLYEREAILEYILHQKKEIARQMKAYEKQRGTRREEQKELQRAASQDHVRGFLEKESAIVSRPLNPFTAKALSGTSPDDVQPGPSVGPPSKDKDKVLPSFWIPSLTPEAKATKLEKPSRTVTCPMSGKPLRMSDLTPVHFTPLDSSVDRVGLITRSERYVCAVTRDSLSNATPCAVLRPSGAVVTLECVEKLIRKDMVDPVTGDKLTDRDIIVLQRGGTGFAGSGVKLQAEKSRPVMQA
# Chain of UniProt O95182 (O95182 whole entry, looked up): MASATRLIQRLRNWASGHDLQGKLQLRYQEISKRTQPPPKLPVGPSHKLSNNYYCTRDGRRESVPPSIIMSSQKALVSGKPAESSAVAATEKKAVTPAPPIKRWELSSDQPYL
# Chain of UniProt Q8WVJ2 (Q8WVJ2 whole entry, looked up): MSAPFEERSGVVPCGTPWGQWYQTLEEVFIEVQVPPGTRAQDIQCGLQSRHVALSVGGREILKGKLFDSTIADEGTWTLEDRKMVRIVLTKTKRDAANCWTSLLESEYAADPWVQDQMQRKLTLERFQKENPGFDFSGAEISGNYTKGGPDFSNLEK
# Chain of UniProt Q68DK7 (Q68DK7 whole entry, looked up): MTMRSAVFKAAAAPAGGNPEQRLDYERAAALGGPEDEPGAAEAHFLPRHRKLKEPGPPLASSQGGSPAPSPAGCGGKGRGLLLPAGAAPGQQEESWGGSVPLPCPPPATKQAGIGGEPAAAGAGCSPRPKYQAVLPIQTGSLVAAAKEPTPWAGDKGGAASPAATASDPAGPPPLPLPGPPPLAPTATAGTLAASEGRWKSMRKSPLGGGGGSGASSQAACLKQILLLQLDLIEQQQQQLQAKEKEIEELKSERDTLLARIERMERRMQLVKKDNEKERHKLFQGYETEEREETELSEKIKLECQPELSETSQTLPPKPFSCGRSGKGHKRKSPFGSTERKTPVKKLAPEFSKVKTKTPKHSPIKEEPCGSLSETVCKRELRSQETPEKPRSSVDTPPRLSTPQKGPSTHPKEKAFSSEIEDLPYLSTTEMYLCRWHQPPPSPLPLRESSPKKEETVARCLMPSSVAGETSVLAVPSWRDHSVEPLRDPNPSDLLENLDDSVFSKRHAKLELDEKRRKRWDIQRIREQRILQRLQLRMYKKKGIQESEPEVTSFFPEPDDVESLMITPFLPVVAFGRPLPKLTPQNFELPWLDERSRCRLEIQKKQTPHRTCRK
# Chain of UniProt O14524 (O14524 whole entry, looked up): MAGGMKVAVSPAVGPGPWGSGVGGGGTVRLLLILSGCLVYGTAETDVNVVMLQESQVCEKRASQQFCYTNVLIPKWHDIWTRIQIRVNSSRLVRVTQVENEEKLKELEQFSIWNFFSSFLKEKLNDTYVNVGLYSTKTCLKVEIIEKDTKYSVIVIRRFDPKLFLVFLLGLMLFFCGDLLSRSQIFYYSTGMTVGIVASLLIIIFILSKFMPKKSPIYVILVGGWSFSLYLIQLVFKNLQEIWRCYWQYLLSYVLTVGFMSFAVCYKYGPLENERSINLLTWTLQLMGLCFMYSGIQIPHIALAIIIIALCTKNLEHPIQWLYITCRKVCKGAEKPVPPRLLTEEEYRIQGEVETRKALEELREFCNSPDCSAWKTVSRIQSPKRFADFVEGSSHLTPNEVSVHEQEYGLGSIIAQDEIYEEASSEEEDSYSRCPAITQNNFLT
# Chain of UniProt Q99747 (Q99747 whole entry, looked up): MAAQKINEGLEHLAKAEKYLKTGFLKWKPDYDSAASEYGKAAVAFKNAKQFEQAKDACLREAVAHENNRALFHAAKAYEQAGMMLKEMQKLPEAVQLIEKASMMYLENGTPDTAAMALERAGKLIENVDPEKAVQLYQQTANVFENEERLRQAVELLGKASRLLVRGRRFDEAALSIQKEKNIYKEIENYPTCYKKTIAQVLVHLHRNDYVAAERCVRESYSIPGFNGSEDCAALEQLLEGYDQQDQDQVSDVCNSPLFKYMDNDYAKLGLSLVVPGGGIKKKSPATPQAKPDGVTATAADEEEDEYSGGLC
# Chain of UniProt Q8N4C8 (Q8N4C8 whole entry, looked up): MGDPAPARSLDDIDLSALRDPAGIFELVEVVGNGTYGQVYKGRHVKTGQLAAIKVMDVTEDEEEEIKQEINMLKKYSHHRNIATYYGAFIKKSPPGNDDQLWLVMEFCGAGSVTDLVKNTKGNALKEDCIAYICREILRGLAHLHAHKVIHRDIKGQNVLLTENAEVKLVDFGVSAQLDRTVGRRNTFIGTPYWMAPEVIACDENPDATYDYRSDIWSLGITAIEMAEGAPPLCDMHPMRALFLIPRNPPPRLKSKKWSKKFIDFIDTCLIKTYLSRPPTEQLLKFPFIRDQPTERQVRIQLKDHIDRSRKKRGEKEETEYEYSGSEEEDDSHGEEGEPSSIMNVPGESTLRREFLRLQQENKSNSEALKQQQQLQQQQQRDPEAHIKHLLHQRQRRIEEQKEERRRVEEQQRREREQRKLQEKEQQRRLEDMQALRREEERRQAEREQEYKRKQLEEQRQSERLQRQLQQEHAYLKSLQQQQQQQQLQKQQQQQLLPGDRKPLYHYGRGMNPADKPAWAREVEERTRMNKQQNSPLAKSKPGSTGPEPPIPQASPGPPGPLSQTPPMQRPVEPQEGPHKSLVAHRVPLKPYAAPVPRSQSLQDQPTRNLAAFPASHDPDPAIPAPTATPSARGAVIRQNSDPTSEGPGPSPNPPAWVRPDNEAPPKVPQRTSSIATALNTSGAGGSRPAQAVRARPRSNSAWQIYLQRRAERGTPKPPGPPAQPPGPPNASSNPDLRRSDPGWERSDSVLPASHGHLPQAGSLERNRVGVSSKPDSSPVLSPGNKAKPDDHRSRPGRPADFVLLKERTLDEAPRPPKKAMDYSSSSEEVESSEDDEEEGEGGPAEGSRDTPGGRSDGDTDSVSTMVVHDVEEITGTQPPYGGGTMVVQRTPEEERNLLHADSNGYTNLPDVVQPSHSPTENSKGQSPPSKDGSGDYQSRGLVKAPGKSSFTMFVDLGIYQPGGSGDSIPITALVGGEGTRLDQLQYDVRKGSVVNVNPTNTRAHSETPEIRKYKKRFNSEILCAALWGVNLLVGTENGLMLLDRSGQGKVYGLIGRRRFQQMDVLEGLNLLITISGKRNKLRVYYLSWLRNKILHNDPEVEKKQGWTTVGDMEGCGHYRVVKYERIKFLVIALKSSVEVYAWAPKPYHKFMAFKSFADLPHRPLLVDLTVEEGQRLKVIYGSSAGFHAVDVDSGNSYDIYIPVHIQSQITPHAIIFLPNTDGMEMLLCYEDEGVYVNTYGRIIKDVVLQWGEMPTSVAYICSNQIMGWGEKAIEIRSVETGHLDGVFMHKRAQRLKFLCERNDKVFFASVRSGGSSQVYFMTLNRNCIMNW
Target,log2 fold change [1],log2 fold change [2],log2 fold change [3],log2 fold change [4],log2 fold change (Nexturastat A),log2 fold change (vemurafenib),log2 fold change [5],log2 fold change [6],log2 fold change (givinostat),log2 fold change (barasertib),log2 fold change [7],log2 fold change (volasertib),log2 fold change [8],log2 fold change (epoxomicin),log2 fold change [9],log2 fold change [10],log2 fold change [11],log2 fold change (rosiglitazone),log2 fold change [12],log2 fold change [13]
NUDCD2 (UniProt Q8WVJ2),-0.018,-0.109,0.117,0.019,0.082,-0.014,0.008,-0.039,0.047,0.104,-0.177,-0.566 (active),0.056,-0.098,-0.042,0.021,0.081,0.093,0.023,-0.291
NDUFA7 (UniProt O95182),-0.013,0,-0.007,-0.021,-0.035,-0.045,0.019,-0.079,-0.024,-0.011,-0.19,-0.109,-0.023,0.052,0,0.011,0.01,-0.02,0.027,-0.324 (active)
MRPS35 (UniProt P82673),-0.016,-0.013,-0.04,-0.007,0.167,-0.063,-0.022,0.149,0.017,-0.034,0.064,0.014,0.029,0.048,-0.054,-0.076,0.027,-0.08,-0.013,-0.007
NAPG (UniProt Q99747),0.044,-0.115,0.077,0.006,0.004,0.067,0.155,0.045,0.123,0.107,-0.118,-0.462 (active),0.072,0.069,-0.05,-0.076,0.048,0.088,0,-0.028
MRPS17 (UniProt Q9Y2R5),0.055,-0.095,-0.014,0.008,0.085,0.084,0.031,0.095,-0.103,0.01,-0.111,-0.018,0.022,-0.043,-0.059,0.043,0.069,0.057,0.022,-0.016
NFATC3 (UniProt Q12968),0.067,-0.506,0,-0.055,0.047,-0.033,0.094,0.116,0.088,0.019,0.038,-0.331,0.073,-0.046,0.065,-0.038,0.049,0.068,0.036,0.039
NCOA7 (UniProt Q8NI08),0.068,-0.045,0.015,0.016,0.012,0.008,-0.005,0.024,0.045,0.009,-0.035,-0.287 (active),0.124,0.021,-0.091,-0.004,-0.002,0.099,-0.009,-0.265
NT5DC1 (UniProt Q5TFE4),0.149,-0.018,-0.019,0.021,-0.068,-0.001,-0.016,-0.003,0.004,-0.039,0.165,0.051,-0.026,0.045,0.015,-0.054,0.014,0.008,-0.037,-0.063
MRPS18B (UniProt Q9Y676),-0.036,-0.165,-0.08,0.009,0.031,-0.074,0,-0.081,0.075,-0.017,0.028,-0.039,0.09,0.042,-0.075,-0.021,0.041,-0.069,-0.01,-0.087
NEU1 (UniProt Q99519),0.031,-0.048,0.029,0.118,0.068,-0.002,-0.008,0.057,0.036,0.059,-0.184,-0.501 (active),0.059,0.113,-0.04,0.052,0.012,0.032,0.015,-0.079
MSL1 (UniProt Q68DK7),-0.014,0.037,-0.026,0.039,0.185,-0.02,-0.001,0.05,0.197,-0.002,0.077,0.002,-0.19,0.007,-0.161,-0.26,-0.087,0.028,0.098,-0.161
NEMP1 (UniProt O14524),-0.051,0.037,0.031,-0.022,-0.057,-0.084,-0.041,-0.001,-0.061,-0.034,0.007,-0.128,-0.023,0.015,0.08,0.018,-0.003,0.048,0.01,-0.106
NOSIP (UniProt Q9Y314),0.02,-0.2,0.032,0.012,0.149,0.247,0.168,0.047,0.14,0.197,-0.373,-1.06 (active),0.151,0.104,-0.129,-0.017,0.196,0.052,0.109,0.097
NSMCE4A (UniProt Q9NXX6),0,0.022,-0.035,-0.053,0.037,0.088,-0.041,-0.016,-0.072,0.196,0.069,0.053,0.103,-0.02,0.112,-0.251,-0.13,0.057,-0.33,-0.009
MRPS31 (UniProt Q92665),-0.015,-0.012,-0.041,-0.017,0.111,-0.041,0.054,-0.012,0.009,-0.007,0.056,0,0.036,-0.015,-0.036,0.014,-0.054,-0.018,0,0.052
MINK1 (UniProt Q8N4C8),-0.04,0.038,-0.003,0.029,-0.007,-0.004,0.024,0.003,-0.007,-0.016,-0.01,-0.149,0.056,-0.009,-0.011,-0.069,-0.035,0.011,-0.004,-0.137
